Assay outcomes deposited in PubChem BioAssay by National Center for Advancing Translational Sciences (NCATS).
Only some compounds are listed: those with a hit (about 9.5% of all), similar ones and a draw of the others.
HPGD block – inhibitors of human 15-hydroxyprostaglandin dehydrogenase (HPGD). 150,000 compounds, 4.3% hits. P15428. Potency, µM, without a hit: top-dose activity change, negative = inhibition, most hits filed as inhibitors. purified HPGD, NADH fluorescence kinetic, PGE2 substrate; active = well fitted inhibition curve with a large enough effect, not every such curve was filed as active; inconclusive = small, poorly fitted or top-dose-only effect, or another doubt; inactive = no such curve, though single readings can be large or run the other way; note: potency is the fitted concentration of half-maximal effect; % is set by controls: 0 for no effect and ±100 for the full control effect
Target sequence (P15428 whole entry, looked up): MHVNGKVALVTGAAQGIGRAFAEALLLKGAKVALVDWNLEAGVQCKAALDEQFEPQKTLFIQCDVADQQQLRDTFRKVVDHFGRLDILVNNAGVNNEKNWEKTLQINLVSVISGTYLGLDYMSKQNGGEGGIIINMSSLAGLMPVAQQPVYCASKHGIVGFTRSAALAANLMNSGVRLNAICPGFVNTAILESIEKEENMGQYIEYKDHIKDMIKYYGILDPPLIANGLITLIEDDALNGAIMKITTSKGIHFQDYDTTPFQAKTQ
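NADH formation kinetics: reaction with 30 uM PGE2 and 1 mM NAD+ (final), 20 nM enzyme, Tris-HCl pH 8 with Tween 20, after 15 min compound preincubation at room temperature. Fluorescence change, last versus first of five reads.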
Tau fluor cs – counter-screen for tau fibril formation inhibitors | tau K18 P301L Alexa594 fluorescence, heparin fibrillization | Potency, µM (series often up to 57.7 µM), without a hit: at the top dose activity change, negative = decrease | 280,000 compounds, 0.93% hits | AID 1463; note: potency is the fitted concentration of half-maximal effect; % is set by controls: 0 for no effect and ±100 for the full control effect; nearly all actives have a fitted effect of over 55% in size
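Human tau K18 P301L (15 uM unlabeled, 0.24 uM Alexa 594-labeled) in 100 mM sodium acetate pH 7 with 20 uM heparin, 6 hr at 37 C. ThT 30 uM added, 1 hr ambient; Alexa 594 FP and total fluorescence read at 555/632 nm.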
ALDH1A1 inh-1 – ALDH1A1 (human) enzyme inhibition; Potency, µM (titrated, usually from 75.3 µM), without a hit: at the highest dose activity, negative = inhibition, hits mostly inhibitors; P00352; AID 1030; 220,000 compounds, 7.3% hits; Purified ALDH1A1, NADH fluorescence, propionaldehyde substrate; active = well fitted inhibition curve with a large enough effect, not every such curve was filed as active; inconclusive = small, poorly fitted or top-dose-only effect, or another doubt; inactive = no such curve, though single readings can be large or run the other way;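 note: potency is the fitted concentration of half-maximal effect; plate controls were no enzyme wells and a reference inhibitor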
Tau FP inhib – inhibitors of human tau fibril formation. P10636. K18 P301L tau heparin fibrillization, Alexa594 FP, 6 h. Potency, µM (titrated, usually from 57.7 µM), for inactives: top-dose activity, negative = inhibition, most hits filed as inhibitors. 280,000 compounds, 0.39% hits. AID 1468; note: potency is the fitted concentration of half-maximal effect; % is set by controls: 0 for no effect and ±100 for the full control effect; nearly all actives have a fitted effect of over 55% in size
Target sequence (P10636 561-689 P618L limits assumed): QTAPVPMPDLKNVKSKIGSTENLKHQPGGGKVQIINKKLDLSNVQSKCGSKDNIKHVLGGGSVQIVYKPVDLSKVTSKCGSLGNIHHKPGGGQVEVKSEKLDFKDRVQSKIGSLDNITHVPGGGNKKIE
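K18 P301L tau (15 uM unlabeled/0.24 uM Alexa 594-labeled, final) + compound + heparin 20 uM final; 100 mM NaOAc pH 7; 6 hr 37 C; ThT 30 uM final added, 1 hr RT; FP ex 555/em 632 nm.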
Tau ThT inhib – inhibitors of human tau fibril formation, thioflavin T binding | recombinant tau K18 P301L (four-repeat tau fragment), heparin-induced fibrillization, ThT fluorescence | 270,000 compounds, 2.1% hits | Potency, µM (series often up to 57.4 µM), inactives show top-dose activity, negative = inhibition, usual class: inhibitors; note: potency is the fitted concentration of half-maximal effect; % is set by controls: 0 for no effect and ±100 for the full control effect; nearly all actives have a fitted effect of over 55% in size
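Aggregation was driven by heparin (20 uM final) acting on recombinant tau […] bearing P301L in 100 mM sodium acetate pH 7; fibrils were detected with Thioflavin T.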
NPSR antagonist – antagonists of human neuropeptide S receptor cAMP signaling. Q6W5P4. AID 1461. Potency, µM (titrated, usually from 38.3 µM), for inactives: top-dose activity change, negative = inhibition, actives largely listed as inhibitors. CHO-NPSR cells, cAMP TR-FRET, antagonist mode. 220,000 compounds, 1% hits; note: potency is the fitted concentration of half-maximal effect; % is set by controls: 0 for no effect and ±100 for the full control effect; nearly all actives have a fitted effect of over 50% in size
HPGD inh cf – confirmation of human HPGD inhibitors; shares compounds with HPGD block; recombinant HPGD, NADH fluorescence, PGE2 substrate; Potency, µM (series often up to 57.1 µM), inactives show at the highest dose activity change, negative = inhibition, actives largely listed as inhibitors; 90 compounds, 90% hits; calls by dose curve
ALDH1A1 inh-2 – Confirms inhibition of human ALDH1A1 with counterscreen | shares compounds with ALDH1A1 inh-1 | purified ALDH1A1, NADH fluorescence, propionaldehyde/NAD+ | Potency, µM (top dose mostly 57.1 µM), for inactives: at the highest dose activity change, negative = inhibition, most hits filed as inhibitors | 90 compounds, 90% hits; calls by dose curve
Starred values were filed as active, the others as inactive; u = inconclusive; x = no result given; ! = a repeat was not active; [ ] = dose if it differs, or a comment. Unless noted, calls come from the whole dose curve; as a rule, active = well fitted curve in the direction sought with a large enough effect; inconclusive = small, poorly fitted or top-dose-only effect, or another doubt; inactive = no such curve, though single readings can be large; an effect the other way counts as inactive or inconclusive.

SMILES | HPGD block | Tau fluor cs | ALDH1A1 inh-1 | Tau FP inhib | Tau ThT inhib | NPSR antagonist | others
Cc1cc(Cl)ccc1C(=O)C1CCCN(Cc2ccon2)C1 (centres undefined) | x | -7% | -3% | -9% | -8% | 7%
Cc1[nH]n(-c2ccccc2)c(=O)c1C(c1cccc([N+](=O)[O-])c1O)c1c(C)[nH]n(-c2ccccc2)c1=O | 28µM* | u | 16µM* | -9% | 7.9µM* | 1%
CCOP(=S)(OCC)SCC(=O)NC(C)(CC)C(=O)O (centres undefined) | -8% | -13% | 5% | -1% | -6% | 10%[46.1 µM]
CC(N)C(O)c1ccc(O)c(O)c1 (centres undefined) | 3% | u | 1% | u | 7.9µM*! | x
O=C(Cl)c1ccccc1F | -14% | x | u | x | x | x
CCOc1ccc(NC(=O)C2C(C(=O)O)C3(Cl)C(Cl)=C(Cl)C2(Cl)C3(Cl)Cl)cc1 (centres undefined) | x | -26% | -18% | 3% | u | 29%
Cc1ccc(/C=C2/C(=O)NC(=O)N(CCc3ccc(F)cc3)C2=O)o1 | 3.5µM* | -5% | 5.6µM* | -5% | u | u
CCOP(=S)(OCC)SCCSCC | -11% | x | 14µM* | x | x | x
O=[N+]([O-])c1ccccc1CCl | 2% | x | 13µM* | x | x | x
CC(C)[C@H](NC(=O)[C@H](CCC(=O)O)NC(=O)[C@H](Cc1ccccc1)NC(=O)[C@H](C)NC(=O)[C@@H](N)Cc1ccc(O)cc1)C(=O)N[C@H](C(=O)NCC(N)=O)C(C)C | x | -2% | 7% | -3% | -3% | x
COc1ccc(NC(=O)N2CCCC3(CCN(C(=O)Oc4ccccc4)CC3)C2)cc1 | -2% | x | u | x | x | x
Cc1cccnc1-n1c(-c2ccco2)nc2ccccc2c1=O | x | 2% | 28µM* | 0% | 1% | 0%[46.1 µM]
CC(C)COC(=O)c1ccccc1C(=O)OCC(C)C | -9% | -2% | u | -5% | 4% | 3%
C[C@H]1C2C=C[C@H]1[C@@H](C(=O)O)[C@@H]2c1c2ccc(=O)c(O)c-2oc2c(O)c(O)ccc12 | 3.5µM* | x | -4%[13.5 µM] | x | x | x
Cc1ccc(-c2nc(N3CCOCC3)s[n+]2-c2ccccc2)cc1 | 0.16µM* | -11% | 2.5µM* | 0% | u | 7% | HPGD inh cf=3.2µM*
CC(=O)Nc1ccccc1OP1(=O)COc2ccccc2OC1 | -5% | 0% | 3% | 1% | -5% | 2%[46.1 µM] | HPGD inh cf=-11%
Cc1ccc(Cn2cccc(C(=O)Nc3ccc(C)c(Cl)c3)c2=O)cc1 | x | -25% | x | -10% | -9% | x
CN(C)[C@@H]1C(=O)C(C(N)=O)=C(O)[C@]2(O)C(=O)C3=C(O)c4c(O)cccc4[C@](C)(O)[C@H]3C[C@@H]12 | -29% | x | -1%[13.5 µM] | x | x | x
NCCc1cc(O)c(O)cc1O | -16% | 10µM*[quencher] | -14% | 25µM* | 7.1µM* | x
COc1ccc2c(c1)CCC1C2CC[C@@]2(C)C1CC[C@@H]2NCCCCCCN1C(=O)C=CC1=O (some centres undefined) | -12% | -4% | 0.5µM* | 10% | -13% | 5%[46.1 µM] | ALDH1A1 inh-2=5µM*
